Assay results published in PubChem BioAssay AID1745849 (National Center for Advancing Translational Sciences (NCATS), 2022).
Among all 2,100 compounds or so, about 320 (15%) were called active. Inconclusive results (about 52%) are left out. Calls come from the whole dose curve; as a rule, active = well fitted cell-killing curve with a large enough effect; inconclusive = small, poorly fitted or top-dose-only effect, or effect the other way; inactive = flat fitted curve, though single readings scatter. The list shows a part of the results.

assay: Viability Counterscreen for CMV-Luciferase Assay of Inhibitors of ATXN expression; conditions: HEK-293 CMV-luciferase cells viability, protease fluorescence, 24 h; activity change, negative = cytotoxicity: at the top concentration; note: nearly all actives have a fitted effect of over 55% in size
Outline: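 Luminescence read-out: SteadyGlo added, 5 min RT, measured in CMV-luciferase HEK-293 cells after 24 hr compound treatment (several concentrations). Viability counterscreen: 25 uM Gly-Phe-7-amino-4-trifluoromethylcoumarin, 30 min at 37 degree C, fluorescence ex 405/em 540 nm.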
% is set by controls: 0 for no effect and ±100 for the full control effect; potency is the fitted concentration of half-maximal effect.

SMILES	activity change, negative = cytotoxicity	Potency
COc1ccc(NC(C)C(=O)N/N=C/c2c(O)ccc3ccccc23)cc1 (stereo not drawn)		8.91 µM (active)
N#C/C(=C/c1ccc(Sc2nc3ccccc3[nH]2)o1)c1cccc(F)c1	-26.5% (inactive)	
CCCCOc1ccccc1NC(=O)c1scc2c1OCCO2	-13.6% (inactive)	
CCCCn1c(N)c(S(=O)(=O)c2ccc(C)cc2)c2nc3ccccc3nc21	-27% (inactive)	
CCCOc1ccccc1C1NC(=O)NC(C)=C1C(=O)OCc1ccccc1 (stereo not drawn)	-3.94% (inactive)	
O=S(=O)(Nc1cccc2cccnc12)c1ccccc1	-17.9% (inactive)	
COc1ccc(C(=O)Cn2c(C(=O)/C=C/c3ccccc3)nc3ccccc32)cc1		3.16 µM (active)
N#CCc1nc2ccccc2c(=O)[nH]1	4.06% [at 57.5 µM] (inactive)	
Cc1ccccc1C(=O)N/N=C/c1ccc([N+](=O)[O-])s1		22.4 µM (active)
CCCc1cc(NCc2ccccn2)n2nc(C)c(-c3ccccc3)c2n1	-18.3% (inactive)	
O=C(NNCc1ccccc1)c1ccccc1	1.33% [at 57.5 µM] (inactive)	
COc1cc(OC)cc(-c2cc3nc(C)c(CCC(=O)O)c(C)n3n2)c1	-23.2% [at 57.5 µM] (inactive)	
Cn1nc(C(=O)N2CCN(c3ccc(Cl)cc3)CC2)c2c1-c1ccccc1S(=O)(=O)C2	10.7% (inactive)	
N#Cc1c(Oc2ccc3ccccc3c2)sc(C(=O)c2ccccc2)c1N	-22.7% [at 57.5 µM] (inactive)	
Nc1ccc2c(c1)OC1(CCCC1)O2	-18% (inactive)	
Cc1cccc(OCCSc2nc3ncnc(N)c3[nH]2)c1	-23.6% [at 57.5 µM] (inactive)	
CCC(C)(C)c1ccc(OCCCC[n+]2ccc(C)cc2)c(C(C)(C)CC)c1	-27.3% (inactive)	
Cc1ccc(/C=C2/CNC/C(=C/c3ccc(C)cc3)C2=O)cc1		8.91 µM (active)
CCOCCn1ccc2c(OCC(=O)Nc3ccc(OC)c(OC)c3)cccc2c1=O	-1.79% (inactive)	
CCn1c(C)nc2cc(C(=O)N/N=C(\C)c3ccc(OC)cc3O)ccc21	-17.6% [at 57.5 µM] (inactive)	
CN(C)CCCN(C(=O)c1ccc(S(=O)(=O)N(C)Cc2ccccc2)cc1)c1nc2cc3c(cc2s1)OCO3		22.4 µM (active)
Clc1ccc(COC(Cn2ccnc2)c2ccc(Cl)cc2Cl)c(Cl)c1 (stereo not drawn)	-29.7% (inactive)	
O=C(Nc1ccc(Cc2ccncc2)cc1)c1ccc(S(=O)(=O)N2CCCC2)cc1	-23.7% [at 57.5 µM] (inactive)	
CN(C)CCNC(=O)c1cccc(-c2cnc3c(NC=O)cc(-c4cccs4)cn23)c1	-19.3% [at 57.5 µM] (inactive)	
CCN1CCN(Cc2ccc(NC(=O)c3ccc(C)c(NC(=O)c4nccnc4N)c3)cc2C(F)(F)F)CC1	-25.1% [at 57.5 µM] (inactive)	

SMILES	activity change, negative = cytotoxicity	Potency
COc1ccc(C(=O)NNC(=S)NC(=O)C(C)(C)C)cc1		25.1 µM (active)
CO[C@@]12[C@@H]3N[C@@H]3CN1C1=C(C(=O)C(N)=C(C)C1=O)[C@@H]2COC(N)=O	22.6% (inactive)	
Clc1cccc(-c2nc(NCc3cccnc3)c3ccccc3n2)c1	-12.7% [at 57.5 µM] (inactive)	
O=C(Nc1nc(-c2ccccn2)cs1)Nc1ccc(F)cc1F		11.2 µM (active)
COc1ccc(Cl)cc1S(=O)(=O)N1CCN(C(=O)c2n[nH]c(=O)c3ccccc23)CC1	-12.8% (inactive)	
Cn1c(COc2ccc(Cl)cc2)nnc1SCc1ncc(-c2ccccc2)o1	-18.9% [at 57.5 µM] (inactive)	
CCN(CC)CCNC(=O)CCc1c(C)nc2c(c(C)nn2-c2ccc(C)cc2)c1C		3.55 µM (active)
COc1ccc(C)cc1Nc1nc(N)c2cc(OC)c(OC)cc2n1	-4.73% (inactive)	
Cn1c(=O)c(C#N)c(-c2ccc(F)cc2)c2cc(C(=O)c3cc(Cl)cc(Cl)c3O)cnc21	-25.8% (inactive)	
O=C(/C=C/NNC(=O)c1ccccc1)c1ccc([N+](=O)[O-])cc1		12.6 µM (active)
O=C(N/N=C/c1ccc(O)cc1O)/C(=C/c1ccccc1)CCO	-27.3% (inactive)	
O=C1N/C(=N/N=C/c2ccccc2O)SC1Cc1ccc(F)cc1 (stereo not drawn)		14.1 µM (active)
O=[N+]([O-])c1ccc(NC(c2ccccc2)c2ccc3cccnc3c2O)cc1 (stereo not drawn)		11.2 µM (active)
O=C(Nc1ccc(N2CCOCC2)c(Cl)c1)c1c(F)c(F)c(F)c(F)c1F	5.69% (inactive)	
CN(Cc1ccccc1)C1=CC(=[N+]2CCCC2)CC(C)(C)C1	-15.5% (inactive)	
O=S(=O)(Cc1cc(NCc2ccccc2)nc(-c2ccccn2)n1)c1ccccc1	-10.2% [at 57.5 µM] (inactive)	
COc1cc2nc(CN(C)Cc3ccc(SC)cc3)[nH]c(=O)c2cc1OC	-19% [at 57.5 µM] (inactive)	
O=C(Nc1ccc(Br)cc1)c1cccc(OC(=S)N2CCOCC2)c1	12.8% (inactive)	
O=C(CP(=O)(c1ccccc1)c1ccccc1)N/N=C/c1cc(Br)cc(Br)c1O	4.95% (inactive)	
CCn1c2ccccc2c2cc(NC(=O)COC(=O)c3ccccc3F)ccc21	9.03% (inactive)	
O=C(CSc1nnc(-c2ccccc2)o1)Nc1ccccc1F	-8.41% (inactive)	
OC(c1ccccc1)(c1nc(-c2ccc3ccccc3c2)cs1)C(F)(F)F (stereo not drawn)	11% (inactive)	
COc1ccc(CC(=O)N/N=C(\C)c2ccccn2)cc1		11.2 µM (active)
CCCC[C@@H](CNC)NC[C@H](NCCCCC1CCCCC1)C(C)C		28.2 µM (active)
CCc1nc2c(OCc3ccc(Cl)cc3Cl)cccn2c1N(C=O)Cc1ccc(OC)cc1	-29.4% (inactive)	

SMILES	activity change, negative = cytotoxicity	Potency
CC(=O)c1sc(C(C)(C)C)cc1NC(=O)/C=C/C(=O)O	-3.54% [at 57.5 µM] (inactive)	
Cc1cc(C(=O)N/N=C/c2cc(Br)ccc2OC(=O)c2ccccc2)n[nH]1	-6.81% (inactive)	
O=C(Cc1ccccc1)N/N=C/c1cc(Br)cc(Br)c1O	-0.659% (inactive)	
O=C(C(Br)=Cc1ccccc1)c1ccccc1		7.94 µM (active)
COc1ccc(/C=C2\SC(=S)N(CCCC(=O)NNC(=O)c3ccccc3O)C2=O)cc1		20 µM (active)
COC(=O)c1sc(NC(=O)c2ccc(OC)cc2OC)nc1C	-8.55% [at 57.5 µM] (inactive)	
CN(C)C(CNC(=O)c1cccc(S(=O)(=O)N2CCN(c3ccc(F)cc3)CC2)c1)c1ccccc1 (stereo not drawn)	-28.6% [at 57.5 µM] (inactive)	
CC[C@H]1CN2CCc3cc(OC)c(OC)cc3C2C[C@@H]1C[C@H]1NCCc2cc(OC)c(OC)cc21 (stereo partly drawn)		0.316 µM (active)
Cc1ccc(Cc2cnc(NC(=O)/C(C#N)=C/c3ccc(-c4cccc([N+](=O)[O-])c4)o3)s2)cc1		20 µM (active)
Cc1nn(-c2ccccn2)c2c1C(=O)CC(C)(C)C2N=[N+]=[N-] (stereo not drawn)	2.56% (inactive)	
COc1cc(Nc2ncc3c(n2)CCN(C(=O)Nc2ccc(C(C)C)cc2)C3)cc(OC)c1OC	-22.1% (inactive)	
C=CCOC(=O)C1=C(C)NC(SCC)=C(C#N)C1c1ccc(Cl)cc1 (stereo not drawn)	-28.8% [at 57.5 µM] (inactive)	
NS(=O)(=O)c1ccc(Nc2nc(-c3ccc(F)cc3)cs2)cc1	-11.6% (inactive)	
CC(OC(=O)c1cc(Br)ccc1O)C(=O)Nc1ccc(S(=O)(=O)N2CCCC2)cc1 (stereo not drawn)		28.2 µM (active)
COc1cccc(NC(=O)/C=C/c2ccc(S(=O)(=O)N3CCOCC3)cc2)c1	-4.39% [at 57.5 µM] (inactive)	
CCOC(=O)Cn1cc(C(=O)c2ccco2)c2ccccc21	0.882% (inactive)	
Cc1nn(C)c(C)c1NC(=O)CSc1nc(Cc2ccccc2)nc2c1cnn2-c1ccccc1	26.3% (inactive)	
COCCCNC1=C(Cl)C(=O)c2ccccc2C1=O		25.1 µM (active)
COC(=O)c1ccsc1NC(=O)CN1CCN(Cc2ccc3c(c2)OCO3)CC1	9.4% [at 57.5 µM] (inactive)	
Cc1onc(-c2ccccc2)c1C(=O)Nc1ccc(S(=O)(=O)NC(C)(C)C)cc1	24.8% [at 57.5 µM] (inactive)	
Cc1ccc(CN2CC(C(=O)Nc3ncc(C)s3)CC2=O)cc1 (stereo not drawn)	-23.1% (inactive)	
Cc1cc(NC(=O)CSc2nccn2-c2cccc(C)c2C)no1	-8.06% (inactive)	
COc1cc(C(=O)O/N=C(\N)Cc2ccc([N+](=O)[O-])cc2)cc(OC)c1OC		3.16 µM (active)
Cc1ccc(S(=O)(=O)Nc2cccc3cccnc23)cc1	21.9% [at 57.5 µM] (inactive)	
COc1cc2ccnc(Cc3cccc(OC)c3OC)c2cc1OC	10.6% [at 57.5 µM] (inactive)	

SMILES	activity change, negative = cytotoxicity	Potency
OC[C@@H]1CN(Cc2ccc(-c3ccccc3)cc2)C[C@H](n2cnc3c(Nc4ccccc4)ncnc32)O1		22.4 µM (active)
Cc1cc(C)c(CSc2ncc(-c3ccc([N+](=O)[O-])cc3)[nH]2)c(C)c1	0.339% [at 57.5 µM] (inactive)	
O=C1C=CCC(/C=C/c2ccccc2)O1 (stereo not drawn)		31.6 µM (active)
S=C(NCCCN1CCOCC1)N1CCN(c2nc(-c3ccccc3)cs2)CC1	-1.81% [at 57.5 µM] (inactive)	
CCCCn1c(SCC(=O)Nc2cc(C(F)(F)F)cc(C(F)(F)F)c2)nnc1C(CC)N(C)C (stereo not drawn)	-18.5% (inactive)	
N#Cc1ccccc1NC(=O)C1SC(=Nc2ccccc2)C(C(=O)Nc2ccc(Cl)cc2)=C1N (stereo not drawn)	-3.29% (inactive)	
CCCCCn1c(=O)c2ccccc2n2c(CCl)nnc12		14.1 µM (active)
CC(=O)NC(C)c1cc(Cl)c2cccnc2c1O (stereo not drawn)	-23.7% [at 57.5 µM] (inactive)	
Cc1cccc(OCCCC(=O)Nc2nc3ccccc3[nH]2)c1	-23.8% (inactive)	
CN1CCN(c2nc(Nc3ccc(F)cc3)nc(Nc3ccc(F)cc3)n2)CC1	20.3% [at 57.5 µM] (inactive)	
CC1(C)COCN1S(=O)(=O)c1ccc(C(=O)Nc2nnc(-c3ccc(Cl)s3)o2)cc1	-16.1% (inactive)	
O=C(CNC(=O)c1ccco1)N/N=C/c1cc(Br)ccc1O	-12.2% [at 57.5 µM] (inactive)	
COc1ccc(N2CCN(c3cc(C)nc4ccc(OC)cc34)CC2)cc1	-27.2% (inactive)	
COc1cccc(CNCCc2c[nH]c3ccccc23)c1OCc1ccc(F)cc1	-24.6% (inactive)	
Cc1cc(Nc2cccc([N+](=O)[O-])c2)n2c(nc3ccccc32)c1C#N		3.55 µM (active)
CCN1CCN(c2ccc(Cl)cc2NC(=O)c2ccc(-n3nc(C)cc3C)cc2)CC1	-12.5% [at 57.5 µM] (inactive)	
CC(C)Cn1c(/C=N/Nc2nc3ccccc3[nH]2)nc2ccccc21	15% [at 57.5 µM] (inactive)	
CCN(CC)CCn1nc2c3c(cccc3c1=O)-c1ccccc1-2		11.2 µM (active)
c1ccc(CNc2nc(-c3ccccn3)nc3ccccc23)cc1		7.94 µM (active)
O=C(Nc1cnn(C23CC4CC(CC(C4)C2)C3)c1)c1cnn2c(C(F)(F)F)cc(-c3ccco3)nc12		12.6 µM (active)
CCOC(=O)N(C)c1c(CC)nc2c(OCc3ccccc3OC)cccn12	14.1% [at 57.5 µM] (inactive)	
CCCCn1c2ccc(F)cc2c2nnc(NN)nc21		14.1 µM (active)
C/C(=N\NC(=O)COc1cccc(C)c1)c1ccc2ccccc2c1O	21.9% [at 57.5 µM] (inactive)	
